# Measured values: PubChem BioAssay (NCATS)
# Values joined by “and” are separate entries in the source; they are usually repeats but may differ in a detail not shown here. Identical values can stand only once. Values without a mark were called inactive. Where a call stands in place of a potency, no number is given. Active and inactive are the calls of the source. Unless noted, the call rests on the fitted dose curve; in most records, active means well fitted curve in the direction sought with a large enough effect; inconclusive means small, poorly fitted or top-dose-only effect, or another doubt; inactive means no such curve, though single readings can be large; an effect the other way counts as inactive or inconclusive.
# Key:
# [1] = target: Cytochrome P450 3A4 (Homo sapiens) (UniProt P08684); assay: qHTS Assay for Inhibitors and Substrates of Cytochrome P450 3A4 (AID 884); settings: recombinant CYP3A4, Luciferin-PPXE luminescence; series mostly up to 57.1 µM; further: nearly all actives have a fitted effect of over 50% in size
# Outline: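 20 nM human CYP3A4 with 25 uM Luciferin-PPXE (at KM) in 200 mM KPO4, preincubated 10 min with compound; NADPH regeneration started a 60 min RT reaction. Luciferin detected by luminescence, normalized to 57 uM ketoconazole as full inhibition.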
# [2] = MultiTox-Fluor Cytotoxicity Assay - LYMP1-001 - Dead Cells (AID 946); settings: LYMP1-001 lymphoblastoid cells, dead-cell protease fluorescence; series mostly up to 92.2 µM; further: potency means the concentration at half of the fitted maximal effect
# Outline: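 AC50 from Hill fit of concentration-response; data normalized to DMSO (basal) and 15 uM tetraoctylammonium bromide (100%). LYMP1-001 lymphoblastoid cells, 2500/well, 16 hr compound at 37 C; dead-cell protease fluorescence, Ex/Em 485/520.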
# [3] = MultiTox-Fluor Cytotoxicity Assay - LYMP1-001 - Live Cells (AID 947); settings: LYMP1-001 lymphoblastoid cells, live-cell protease fluorescence viability; series mostly up to 92.2 µM
# [4] = MultiTox-Fluor Cytotoxicity Assay - LYMP1-002 - Dead Cells (AID 960); settings: LYMP1-002 lymphoblastoid cells, dead-cell protease fluorescence; series mostly up to 46.1 µM; further: nearly all actives have a fitted effect of over 60% in size; further: potency means the concentration at half of the fitted maximal effect
# Outline: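 Human lymphoblastoid cells (LYMP1-002), 2500/well in complete medium, were exposed to compounds for 16 hr at 37 C. Dead-cell protease activity was read as bis-AAF-R110 fluorescence (Ex/Em 485/520), normalized to DMSO and 15 uM tetraoctylammonium bromide; AC50 from Hill fits.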
# [5] = Cell Viability - LYMP2-013 (AID 970); settings: LYMP2-013 lymphoblastoid cells viability; series mostly up to 92.2 µM; further: nearly all actives have a fitted effect of over 55% in size; further: potency means the concentration at half of the fitted maximal effect
# Outline: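 Human lymphoblastoid cells, 2500/well, were preincubated 5 hr at 37 C, then treated with compounds for 24 hr at 37 C in complete medium. Intracellular ATP was read by CellTiter-Glo luminescence; AC50 from Hill-equation fits of concentration-response data.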
# [6] = Cell Viability - LYMP2-002 (AID 977); settings: LYMP2-002 lymphoblastoid cell viability, qHTS; series mostly up to 92.2 µM; further: potency means the concentration at half of the fitted maximal effect
# Outline: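 Luminescent ATP readout (CellTiter-Glo, 30 min room temperature) after 24 h compound exposure at 37 C of a human lymphoblastoid line, 2500 cells/well. AC50 values derived by standard Hill fitting of qHTS concentration-response data.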
# [7] = Cell Viability - LYMP2-006 (AID 978); settings: LYMP2-006 lymphoblastoid cell viability, qHTS; series mostly up to 92.2 µM; further: nearly all actives have a fitted effect of over 60% in size; further: potency means the concentration at half of the fitted maximal effect
# Outline: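 Cells are seeded at 2500 per well and rested 5 hr at 37 C. Compounds are added across a concentration series for 24 hr at 37 C, after which ATP is quantified by luciferase luminescence.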
# [8] = Cell Viability - LYMP2-010 (AID 981); settings: LYMP2-010 lymphoblastoid cell viability, qHTS; series mostly up to 92.2 µM; further: nearly all actives have a fitted effect of over 55% in size; further: potency means the concentration at half of the fitted maximal effect
# Outline: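 Human lymphoblastoid LYMP2-010 cells (2500/well) were preincubated 5 hr at 37 C, then exposed to compounds for 24 hr at 37 C in complete medium. Intracellular ATP was measured by CellTiter-Glo luminescence after 30 min at room temperature; AC50 from Hill-fitted concentration-response.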
# [9] = Cell Viability - LYMP2-014 (AID 983); settings: LYMP2-014 lymphoblastoid cells, viability qHTS; series mostly up to 92.2 µM; further: nearly all actives have a fitted effect of over 50% in size; further: potency means the concentration at half of the fitted maximal effect
# Outline: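 Human lymphoblastoid cells (2500/well) were pre-incubated 5 hr at 37 C, then exposed to compounds in complete medium for 24 hr at 37 C. Intracellular ATP was read by CellTiter-Glo luminescence after 30 min at room temperature; AC50 from Hill fits.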
# [10] = Cell Viability - LYMP2-022 (AID 987); settings: LYMP2-022 lymphoblastoid cell viability; series mostly up to 92.2 µM; further: nearly all actives have a fitted effect of over 55% in size; further: potency means the concentration at half of the fitted maximal effect
# Outline: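 Human lymphoblastoid cells, 2500/well, preincubated 5 hr at 37 C, then exposed to compounds over a concentration range for 24 hr at 37 C in complete medium. Viability read as intracellular ATP by CellTiter-Glo luminescence after 30 min at room temperature; AC50 from Hill fits.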
# [11] = Cell Viability - LYMP2-024 (AID 988); settings: LYMP2-024 lymphoblastoid cell viability; series mostly up to 92.2 µM; further: nearly all actives have a fitted effect of over 60% in size; further: potency means the concentration at half of the fitted maximal effect
# Outline: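 Human lymphoblastoid cells (2500/well) in complete medium were preincubated 5 hr at 37 C, then exposed to compounds for 24 hr at 37 C. Intracellular ATP was read by CellTiter-Glo luminescence; AC50 from Hill-equation fits of concentration-response data.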
# [12] = Cell Viability - LYMP2-026 (AID 989); settings: LYMP2-026 lymphoblastoid cell viability, qHTS; series mostly up to 92.2 µM; further: nearly all actives have a fitted effect of over 50% in size; further: potency means the concentration at half of the fitted maximal effect
# Outline: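 Human lymphoblastoid cells (2500/well) in complete medium were preincubated 5 hr at 37 C, then exposed to compounds for 24 hr at 37 C. Cellular ATP was read by CellTiter-Glo luminescence; AC50 from Hill-equation fits of concentration-response data.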
# [13] = target: Peroxisome proliferator-activated receptor delta (Homo sapiens) (UniProt Q03181); assay: qHTS assay for small molecule agonists of peroxisome proliferator-activated receptor delta signaling (AID 588534; calls by dose curve); settings: HEK293T PPARdelta-UAS-bla, beta-lactamase ratio, 18 h; series mostly up to 76.7 µM
# Outline: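 Cell-based beta-lactamase reporter assay run in agonist mode: cells seeded and incubated 5 hrs at 37 C, compounds added and incubated 18 hrs at 37 C. CCF4 dye fluorescence read after 2 hrs at RT; EC50 and efficacy from Hill fits.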
# [14] = target: Vitamin D3 receptor (Homo sapiens) (UniProt P11473); assay: qHTS assay for small molecule agonists of vitamin D receptor signaling (AID 588543; calls by dose curve); settings: HEK293T VDR-UAS-bla, beta-lactamase ratio, 16 h; series mostly up to 76.8 µM
# Outline: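 Reporter cells (HEK293T, VDR-UAS-bla) were seeded in medium with 2% charcoal-stripped serum and incubated 5 h, then compounds in concentration series were added for 16 h at 37 °C. Stimulation was scaled between DMSO basal and 50 nM 1α,25-dihydroxyvitamin D3.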
# [15] = qHTS assay for small molecule disruptors of the mitochondrial membrane potential - 1 hr assay (AID 651754; calls by dose curve; further: nearly all actives have a fitted effect of over 35% in size); settings: series mostly up to 92.2 µM
# Outline: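 HepG2 cells, attached overnight at 37C, were exposed to compound or DMSO vehicle for 1 hr at 37C, 5% CO2, then stained with Mito-MPS dye for 30 min. Red aggregate versus green monomer fluorescence reports membrane potential.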
# [16] = qHTS assay for cell viability of HEK293 cells (AID 743288); settings: ATP luminescence (CellTiter-Glo), 18 h; max response: active compounds read low; further: nearly all actives have a fitted effect of over 50% in size
# Outline: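 HEK293 parental, 2,000 cells/well; ≥5 h pre-incubation 37 C; pintool compound addition; 18 h, 37 C; CellTiter-Glo 30 min RT; luminescence read.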
# [17] = Cellular Toxicity (caspase-3) H-4-II-E (AID 663); settings: H-4-II-E rat hepatoma, scaled: DMSO 0%, 100 µM tamoxifen 100%; at 92.2 µM (top of the series);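 further: cells exposed to compound for 16 hr before readout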
# Outline: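 Luminescence from caspase-cleaved aminoluciferin substrate, read 20 min after reagent addition, reports caspase 3/7 activation in rat H-4-II-E cells after 16 hr compound exposure. Normalized to DMSO (basal) and 100 uM tamoxifen (100%); AC50 from Hill fits.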
# [18] = Cell Viability - HepG2 (AID 433; calls by dose curve;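 further: potency means the concentration at half of the fitted maximal effect; cells exposed to compound for 40 hours; potency for ATP loss meaning cytotoxicity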); settings: qHTS
# Outline: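 Read-out is luciferase-based quantitation of cellular ATP as a measure of viable HepG2 cells after 40 h treatment at 37 °C. Signal decrease is scaled between DMSO-only and 100 uM tamoxifen controls, with AC50 fitted by the Hill equation.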
# [19] = target: Estrogen receptor (Homo sapiens) (UniProt P03372); assay: qHTS assay for small molecule antagonists of estrogen receptor alpha signaling (AID 588513; active means well fitted curve in the direction sought with a large enough effect in the signal ratio, with a control signal flat, not every such curve was filed as active; inconclusive means small, poorly fitted or top-dose-only effect, or effect the other way, or a change in a side signal; inactive means no such curve, though single readings can be large or run the other way; the % refers to the signal ratio; further: potency means the concentration at half of the fitted maximal effect); settings: ER-alpha-UAS-bla HEK293, beta-lactamase ratio, antagonist mode; series mostly up to 76.9 µM
# Outline: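 Fluorescence from CCF4 substrate after 2 h at room temperature gave reporter activity; cells had been exposed to compound and 0.5nM 17-beta-estradiol for 18 h at 37 C. Hill-equation fitting yielded IC50 and maximal response.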
# Peroxisome proliferator-activated receptor delta (Homo sapiens), sequence (Q03181 whole entry, looked up): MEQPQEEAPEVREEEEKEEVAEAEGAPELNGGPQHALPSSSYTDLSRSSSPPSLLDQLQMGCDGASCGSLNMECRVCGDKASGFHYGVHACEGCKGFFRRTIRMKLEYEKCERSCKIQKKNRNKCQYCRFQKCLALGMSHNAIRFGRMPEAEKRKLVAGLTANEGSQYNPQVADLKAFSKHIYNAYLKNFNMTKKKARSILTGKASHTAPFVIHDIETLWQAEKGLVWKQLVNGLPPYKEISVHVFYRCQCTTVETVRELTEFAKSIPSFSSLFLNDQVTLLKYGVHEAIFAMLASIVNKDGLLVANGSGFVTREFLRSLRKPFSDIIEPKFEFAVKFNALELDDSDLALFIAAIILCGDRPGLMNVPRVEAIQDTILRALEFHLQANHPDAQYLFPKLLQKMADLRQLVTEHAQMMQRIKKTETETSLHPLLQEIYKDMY
# Cytochrome P450 3A4 (Homo sapiens), sequence (P08684 whole entry, looked up): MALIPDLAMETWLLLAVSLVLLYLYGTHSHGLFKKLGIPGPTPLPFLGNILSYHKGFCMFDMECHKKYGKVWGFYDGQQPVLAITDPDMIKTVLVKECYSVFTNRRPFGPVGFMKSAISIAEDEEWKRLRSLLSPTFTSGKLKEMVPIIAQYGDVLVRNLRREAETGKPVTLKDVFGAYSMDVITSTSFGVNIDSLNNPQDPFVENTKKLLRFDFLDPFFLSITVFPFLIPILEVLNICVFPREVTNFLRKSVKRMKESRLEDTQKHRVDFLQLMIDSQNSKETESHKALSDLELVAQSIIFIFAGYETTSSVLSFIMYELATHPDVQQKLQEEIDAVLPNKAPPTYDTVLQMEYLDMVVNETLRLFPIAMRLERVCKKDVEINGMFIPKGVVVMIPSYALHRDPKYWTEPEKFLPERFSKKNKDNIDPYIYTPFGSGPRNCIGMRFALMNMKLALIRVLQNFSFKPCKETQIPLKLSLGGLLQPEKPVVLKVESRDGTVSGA
# Estrogen receptor (Homo sapiens), sequence (P03372 whole entry, looked up): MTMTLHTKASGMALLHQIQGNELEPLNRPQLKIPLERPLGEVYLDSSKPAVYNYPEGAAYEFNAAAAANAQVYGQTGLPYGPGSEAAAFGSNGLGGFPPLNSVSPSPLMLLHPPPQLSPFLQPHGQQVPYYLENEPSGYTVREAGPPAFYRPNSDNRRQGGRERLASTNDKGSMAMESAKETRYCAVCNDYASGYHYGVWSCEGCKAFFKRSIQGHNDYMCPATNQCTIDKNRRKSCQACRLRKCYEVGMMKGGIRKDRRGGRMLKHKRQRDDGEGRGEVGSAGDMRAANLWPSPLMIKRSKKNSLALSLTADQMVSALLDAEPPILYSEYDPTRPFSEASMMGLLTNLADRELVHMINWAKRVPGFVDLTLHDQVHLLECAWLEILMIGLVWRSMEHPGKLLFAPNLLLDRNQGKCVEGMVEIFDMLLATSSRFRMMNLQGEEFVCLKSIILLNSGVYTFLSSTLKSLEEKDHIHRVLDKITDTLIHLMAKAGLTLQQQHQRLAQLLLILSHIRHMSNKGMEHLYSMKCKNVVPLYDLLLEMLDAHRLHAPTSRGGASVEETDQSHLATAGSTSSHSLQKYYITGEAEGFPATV
# Vitamin D3 receptor (Homo sapiens), sequence (P11473 whole entry, looked up): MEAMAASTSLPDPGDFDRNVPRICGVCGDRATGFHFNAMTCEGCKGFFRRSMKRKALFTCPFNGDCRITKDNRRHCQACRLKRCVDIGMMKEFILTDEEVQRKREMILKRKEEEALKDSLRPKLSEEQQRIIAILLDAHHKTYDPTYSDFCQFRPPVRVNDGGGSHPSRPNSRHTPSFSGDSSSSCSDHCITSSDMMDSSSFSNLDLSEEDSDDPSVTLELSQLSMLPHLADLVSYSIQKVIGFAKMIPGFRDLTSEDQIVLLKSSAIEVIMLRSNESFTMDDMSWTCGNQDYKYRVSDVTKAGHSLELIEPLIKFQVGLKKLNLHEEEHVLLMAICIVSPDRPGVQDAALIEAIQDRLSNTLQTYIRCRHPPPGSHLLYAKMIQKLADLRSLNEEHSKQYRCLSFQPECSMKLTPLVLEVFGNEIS
SMILES,Potency [1],Potency [2],Potency [3],Potency [4],Potency [5],Potency [6],Potency [7],Potency [8],Potency [9],Potency [10],Potency [11],Potency [12],outcome [13],outcome [14],Potency [15],max response [16],caspase-3 activation [17] [%],Potency [18] [µM],Potency [19]
O=[N+]([O-])C(Br)Br,inactive,inactive,inactive,inactive,12.6 µM (active),10 µM (active),20 µM (active),7.94 µM (active),15.8 µM (active),12.6 µM (active),7.94 µM (active),20 µM (active),inactive,inactive,inactive,-25.4%,,,
CC(=O)[O-].CC(=O)[O-].O.O.[Cd+2],,inactive,inactive,inactive,,,,39.8 µM (active),,,,,,,inactive,,0.407,,
CC(C)CC(C)Nc1ccc(Nc2ccccc2)cc1 (stereo not drawn),,,,,50.1 µM (active),39.8 µM (active),39.8 µM (active),39.8 µM (active),39.8 µM (active),31.6 µM (active),25.1 µM (active),,inactive,inactive,,-21.7%,,> 92,25.1 µM [inconclusive] (active)
Cc1ccc(O)cc1C,,,,,,,,,,,,,,,,6.02%,,> 92,
[Cd+2].[Cl-].[Cl-],,inactive,,inactive,,,,50.1 µM (active),,39.8 µM (active),,,,inactive,,,-2.46,,44.7 µM [inconclusive] (active)
Nc1ccccc1C(=O)OCCc1ccccc1,,inactive,inactive,inactive,inactive,inactive,inactive,inactive,inactive,inactive,inactive,inactive,,inactive,,,-2.95,> 92,
O=C(CCl)c1ccccc1,inactive,50.1 µM (active),,25.1 µM (active),15.8 µM (active),12.6 µM (active),12.6 µM (active),7.94 µM (active),12.6 µM (active),6.31 µM (active),7.94 µM (active),12.6 µM (active),inactive,inactive,inactive,,-5.13,,
OC(c1ccc(Cl)cc1)(c1ccc(Cl)cc1)C(Cl)(Cl)Cl,inactive,inactive,inactive,,inactive,inactive,inactive,inactive,inactive,inactive,inactive,inactive,inactive,inactive,inactive,0.684% and -14.8%,,,inactive
